Records with an inconclusive call do not appear. Active and inactive are the calls of the source. Unless noted, calls come from the whole dose curve; as a rule, active = well fitted curve in the direction sought with a large enough effect in the repeat runs; inconclusive = weak or mixed curves; inactive = no such curve, though single readings can be large; an effect the other way counts as inactive or inconclusive.
How the values were obtained:
[1] = qHTS assay to identify small molecule agonists of the vitamin D receptor (VDR) signaling pathway - cell viability counter screen (AID 743224); note: nearly all actives have a fitted effect of over 50% in size; note: potency is the fitted concentration of half-maximal effect
Method in brief: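 Cells: VDR-bla, 2,000/well, settled 4 h. Treatment: compounds in DMSO, 16 h, 37C/5% CO2. Readout: CellTiter-Glo luminescence after 30 min RT.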

[2] = qHTS assay to identify small molecule antagonists of the vitamin D receptor (VDR) signaling pathway - cell viability counter screen (AID 743225); note: nearly all actives have a fitted effect of over 50% in size; note: potency is the fitted concentration of half-maximal effect
Method in brief: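 Luminescent cell viability (CellTiter-Glo) in VDR-bla HEK 293T cells after 16 h compound exposure at 37C in the presence of 3 nM final 1-alpha,25-dihydroxy vitamin D3.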

[3] = qHTS assay to identify small molecule agonists of the endoplasmic reticulum stress response signaling pathway (AID 1159516; active = well fitted activation curve with a large enough effect in the signal ratio in the repeat runs, not every such curve was filed as active; the % refers to the signal ratio; note: potency is the fitted concentration of half-maximal effect)
Method in brief: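 Cells are seeded at 1,500 per well and incubated overnight. Compounds in DMSO are added for 5 hr at 37 C, then beta-lactamase FRET substrate for 2 hr at room temperature, and fluorescence at 460 and 530 nm is measured.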

[4] = qHTS assay to identify small molecule antagonists of the retinoid-related orphan receptor gamma (ROR-gamma) signaling pathway - cell viability counter screen (AID 1159520); note: nearly all actives have a fitted effect of over 50% in size; note: potency is the fitted concentration of half-maximal effect
Method in brief: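 Tet-on ROR gamma CHO cells (1,000/well) were plated 4 hr, given compounds in DMSO for 2 hr at 37 C, then induced with 1 uM final doxycycline for 16 hr. Viability was read as ATP by CellTiter-Glo luminescence after 30 min.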

[5] = target: Nuclear receptor ROR-gamma (Homo sapiens) (UniProt P51449); assay: qHTS assay to identify small molecule antagonists of the retinoid-related orphan receptor gamma (ROR-gamma) signaling pathway (AID 1159521; note: nearly all actives have a fitted effect of over 50% in size; note: potency is the fitted concentration of half-maximal effect)
Method in brief: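 CHO cells expressing RORγ under a TET-on promoter, luciferase under RORE control. Dox 1 uM final, 16 h; compounds added 2 h prior. Luminescence decrease measured.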

[6] = qHTS assay to identify small molecule agonists of the RXR signaling pathway - cell viability counter screen (AID 1159529); note: nearly all actives have a fitted effect of over 50% in size; note: potency is the fitted concentration of half-maximal effect
Method in brief: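 Same-well viability check after the LiveBLAzer FRET read: CellTiter-Glo added, luminescence measured after 30 min at room temperature. Reporter HEK 293T cells had been treated with compounds for 16 hr following a 5 hr preincubation.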

[7] = qHTS assay to identify small molecule antagonists of the retinoic acid receptor (RAR) signaling pathway (AID 1159552; note: nearly all actives have a fitted effect of over 50% in size; note: potency is the fitted concentration of half-maximal effect)
Method in brief: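 Readout: luciferase luminescence, 30 min post-reagent at RT. Setup: C3RL4 RARE reporter cells, compounds plus retinol 1 uM final, 6 hr incubation at 37 C and 5% CO2.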

[8] = qHTS assay to identify small molecule antagonists of the estrogen related receptor (ERR) signaling pathway from Tox21 library - cell viability counter screen (AID 1224834); note: nearly all actives have a fitted effect of over 30% in size; note: potency is the fitted concentration of half-maximal effect
Method in brief: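 ERR cells, 2,000/well; 6 h settle at 37 C/5% CO2; pin-tool compound transfer in DMSO; 17.5 h at 37 C; CellTiter-Fluor, 30 min; fluorescence intensity.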

[9] = qHTS assay to identify small molecule agonists of the AP-1 signaling pathway - cell viability counter screen (AID 1159525; calls by dose curve; note: nearly all actives have a fitted effect of over 55% in size; note: potency is the fitted concentration of half-maximal effect)
Method in brief: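 Each titration point was normalised to DMSO and tetra n-octyl ammonium bromide controls. The read was Cell Titer Glo luminescence after 30 min at RT, following 5 h compound exposure of ME-180 AP-1-bla cells at 37 °C.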

[10] = qHTS assay to identify small molecule antagonists of the retinoid acid receptor (RAR) signaling pathway - cell viability counter screen (AID 1159551); note: nearly all actives have a fitted effect of over 35% in size; note: potency is the fitted concentration of half-maximal effect
Method in brief: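 Cells (C3RL4) are plated, incubated overnight, dosed with compound in DMSO, then given retinol at 1 uM final. After 6 h at 37 C, CellTiter-Glo is added and luminescence read following 30 min at room temperature.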

[11] = qHTS assay to identify small molecule agonists of the endoplasmic reticulum stress response signaling pathway - cell viability counter screen (AID 1159517; calls by dose curve; note: nearly all actives have a fitted effect of over 50% in size; note: potency is the fitted concentration of half-maximal effect)
Method in brief: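 Cytotoxicity of test compounds toward ESRE-bla HeLa cells was assessed after 5 hr exposure. The luminescent CellTiter-Glo signal was measured 30 min after reagent addition.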

[12] = qHTS assay to identify small molecule agonists of the AP-1 signaling pathway (AID 1159526; calls by dose curve; note: % is set by controls: 0 for no effect and ±100 for the full control effect)
[13] = qHTS assay to identify small molecule agonists of the retinoic acid receptor (RAR) signaling pathway (AID 1159553); note: potency is the fitted concentration of half-maximal effect
Method in brief: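 Seed C3RL4 reporter cells at 1,000 per well and incubate overnight at 37 C. Add compounds in DMSO, incubate 6 hr. Add luciferase reagent, wait 30 min at room temperature, read luminescence.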

[14] = target: Retinoic acid receptor RXR-alpha (Homo sapiens) (UniProt P19793); assay: qHTS assay to identify small molecule agonists of the RXR signaling pathway (AID 1159527; calls by dose curve; note: % is set by controls: 0 for no effect and ±100 for the full control effect; nearly all actives have a fitted effect of over 35% in size)
Chain of Retinoic acid receptor RXR-alpha (Homo sapiens) (P19793 whole entry, looked up): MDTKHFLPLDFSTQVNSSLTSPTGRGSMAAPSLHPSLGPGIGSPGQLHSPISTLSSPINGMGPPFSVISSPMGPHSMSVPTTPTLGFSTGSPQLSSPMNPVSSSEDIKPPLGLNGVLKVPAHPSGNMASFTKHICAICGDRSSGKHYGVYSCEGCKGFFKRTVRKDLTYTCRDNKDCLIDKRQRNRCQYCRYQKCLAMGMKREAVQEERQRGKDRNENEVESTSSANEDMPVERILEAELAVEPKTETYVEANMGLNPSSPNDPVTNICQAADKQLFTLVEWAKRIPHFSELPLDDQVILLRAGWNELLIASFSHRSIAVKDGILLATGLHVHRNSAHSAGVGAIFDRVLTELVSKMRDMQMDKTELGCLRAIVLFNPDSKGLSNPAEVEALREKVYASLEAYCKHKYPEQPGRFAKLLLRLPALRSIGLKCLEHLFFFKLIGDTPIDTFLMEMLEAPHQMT
Method in brief: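 Beta-lactamase reporter assay, agonist format. Engineered HEK 293T line, charcoal-stripped FBS at 2%, overnight (16 hr) exposure, fluorescence at 460 and 530 nm after 405 nm excitation.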

[15] = qHTS assay to identify small molecule antagonists of the estrogen related receptor (ERR) signaling pathway - cell viability counter screen (AID 1224818); note: series mostly up to about 46 µM; % is set by controls: 0 for no effect and ±100 for the full control effect
Method in brief: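 ERR cells, 2,000/well; 6 h settle at 37 C/5% CO2; compound pin transfer (DMSO); 17.5 h at 37 C; CellTiter-Fluor, 30 min, fluorescence read.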

[16] = qHTS assay to identify small molecule antagonists of the estrogen related receptor (ERR) signaling pathway (AID 1224819)
Method in brief: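 qHTS in ERR cells, 2,000/well, 1536 format. Cpd (DMSO) added after 6 h settle, 18 h 37 C. One-Glo luminescence, 30 min RT.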

[17] = qHTS assay to identify small molecule agonists of the estrogen related receptor (ERR) signaling pathway (AID 1224820); note: % is set by controls: 0 for no effect and ±100 for the full control effect
Method in brief: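 Following a 6 h settling period, 2,000 ERR cells per well receive DMSO-dissolved compounds by pin tool and incubate 18 h at 37 C; agonist activity is scored from One-Glo luminescence read 30 min post-addition.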

[18] = system: estrogen-related receptor alpha (ERRalpha) with PGC-1alpha coactivator, human; assay: qHTS assay to identify small molecule antagonists of the estrogen related receptor signaling pathway with the pleiotropic PPARgamma coactivator (PGC) (AID 1224821; calls by dose curve)
Method in brief: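 Screening used NTP's PGC/ERR cells, dosed via pin tool with compound in DMSO alongside positive and negative controls. After 18 h at 37 C, One-Glo reagent sat 30 min at room temperature before luminescence detection.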

[19] = qHTS assay to identify small molecule antagonists of the estrogen related receptor signaling pathway with the pleiotropic PPARgamma coactivator (PGC) cell viability counter screen (AID 1224822;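 note: series mostly up to about 46 µM; viability read after 17.5 h compound exposure; % is set by controls: 0 for no effect and ±100 for the full control effect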)
Method in brief: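 Multiplexed viability counter screen run in PGC/ERR cells treated with compounds for 17.5 h at 37 C; live-cell protease signal measured by CellTiter-Fluor fluorescence.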

[20] = qHTS assay to identify small molecule agonists of the estrogen related receptor signaling pathway with the pleiotropic PPARgamma coactivator (PGC) (AID 1224823); note: % is set by controls: 0 for no effect and ±100 for the full control effect
Method in brief: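 In this quantitative high-throughput screen, an 18 h, 37 C treatment of PGC/ERR cells with compounds in DMSO preceded a One-Glo luminescence read taken after 30 min at room temperature.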

O=C(Nc1ccc(Cl)c(Cl)c1)c1cc(Cl)cc(Cl)c1O
active: Potency [1] 1.95 µM | Potency [2] 2.75 µM | Potency [3] 19.5 µM | Potency [4] 9.69 µM | Potency [5] 2.17 µM | Potency [6] 19.5 µM | Potency [8] 3.06 µM
inactive: Potency [7]

CN(C)CCOC(c1ccccc1)c1ccccc1 (tested in a mixture with another compound)
inactive: Potency [3] | Potency [9] | Potency [10]

CCCCCCCC/C=C\CCCCCCCC(=O)OCCOC(=O)CCCCCCC/C=C\CCCCCCCC
inactive: Potency [1] | Potency [2] | Potency [11] | Potency [4] | Potency [5] | Potency [9] | Potency [12] | Potency [6] | Potency [7] | Potency [13] | Potency [8]

C=C[C@](C)(O)CC[C@@H]1[C@@]2(C)CCCC(C)(C)[C@@H]2CC[C@@]1(C)O
inactive: Potency [3] | Potency [11]
active: Potency [1] 43.6 µM | Potency [2] 43.6 µM | Potency [9] 24.5 µM | Potency [6] 43.6 µM | Potency [10] 61.1 µM | Potency [8] 61.1 µM

COC(=O)CC#N
inactive: Potency [1] | Potency [2] | Potency [3] | Potency [4] | Potency [9] | Potency [12] | Potency [14] | Potency [6] | Potency [10] | Potency [7] | Potency [13] | Potency [8]

C=C(C)C(=O)OCCC[Si](Cl)(Cl)Cl
inactive: Potency [1] | Potency [2] | Potency [11] | Potency [4] | Potency [5] | Potency [9] | Potency [12] | Potency [6] | Potency [10] | Potency [13] | Potency [8]

C=CC(=O)OCCC#N
inactive: Potency [1] | Potency [2] | Potency [3] | Potency [11] | Potency [9] | Potency [6] | Potency [10] | Potency [13]

C[Si](C)(C)Cl
inactive: Potency [2] | Potency [3] | Potency [5] | Potency [9] | Potency [12] | Potency [14] | Potency [6] | Potency [7] | Potency [13] | Potency [8]

CC(O)C#CC(C)O (stereo unspecified)
active: Potency [4] 27 µM | Potency [5] 19.1 µM | Potency [6] 43.2 µM | Potency [7] 30.3 µM
inactive: Potency [3]

CCCCCCCCCCCCCCNCCO
inactive: Potency [2] | Potency [5] | Potency [9] | Potency [12] | Potency [14] | Potency [8]
active: Potency [11] 23.9 µM | Potency [4] 26.6 µM

CC(=O)OC(OC(C)=O)c1ccc([N+](=O)[O-])o1
active: Potency [2] 49.8 µM | Potency [5] 31.2 µM | Potency [6] 49.8 µM | Potency [7] 27.8 µM | Potency [8] 62.2 µM
inactive: Potency [3]

Nc1ncnc2c1ncn2[C@@H]1O[C@H](COP(=O)(O)O)[C@@H](O)[C@H]1O
active: Potency [2] 10.7 µM
inactive: Potency [3] | Potency [4] | Potency [5] | Potency [9] | Potency [14] | Potency [7] | Potency [13] | Potency [8]

CC(C)OC(=O)c1cc(C(=O)OC(C)C)cc([N+](=O)[O-])c1
inactive: Potency [1] | Potency [3] | Potency [9] | Potency [10] | Potency [15] | Potency [16] | outcome [17] | outcome [18] | Potency [19] | outcome [20] | Potency [8]

CCCCCCCC/C=C/CCCOC(C)=O
inactive: Potency [2] | Potency [11] | Potency [4] | Potency [5] | Potency [9] | Potency [12] | Potency [6] | Potency [7] | Potency [8]

Cc1ccc(N)cc1O
inactive: Potency [3] | Potency [4] | Potency [5] | Potency [10] | Potency [7] | Potency [15] | Potency [19]
active: Potency [9] 38.9 µM | Potency [13] 12.2 µM

C=CC(=O)OCCOCC(CC)(COCCOC(=O)C=C)COCCOC(=O)C=C
inactive: Potency [3]
active: Potency [1] 64.3 µM | Potency [2] 64.3 µM | Potency [4] 11.3 µM | Potency [7] 31.9 µM | Potency [13] 7.14 µM

CCCCCCCOC(=O)c1ccc(O)cc1
active: Potency [2] 38.9 µM | Potency [11] 54.9 µM | Potency [9] 49 µM | Potency [6] 55 µM | Potency [13] 34.4 µM
inactive: Potency [4] | Potency [5] | Potency [14] | Potency [10] | Potency [7]

CC(C)c1ccc(O)c(C(C)C)c1
inactive: Potency [3] | Potency [5] | Potency [7] | Potency [13] | Potency [8]
active: Potency [6] 38.9 µM

COC(=O)[C@]1(C)CCC[C@@]2(C)[C@H]1CC=C1C=C(C(C)C)CC[C@@H]12
active: Potency [11] 49 µM
inactive: Potency [2] | Potency [4] | Potency [5] | Potency [9] | Potency [12] | Potency [6] | Potency [7] | Potency [13]

CCN1CCN(c2cc(-c3ccc(F)cc3)c3c(n2)CCCCCC3)CC1
inactive: Potency [1] | Potency [2] | Potency [11] | activity, negative = cytotoxicity [4] -5.78% [at 19 µM] | activity change, negative = inhibition [5] -6.23% [at 19 µM] | viability change, negative = cytotoxic [9] 3.9% [at 15.8 µM] | activation [12] 6.74% [at 15.8 µM] | activity change, negative = cytotoxicity [6] -22.5% [at 15.8 µM] | activity change, negative = cytotoxicity [10] 0.574% [at 19 µM] | activity, negative = inhibition [7] 9.21% [at 19 µM] | Potency [13] | viability change, negative = cytotoxic [8] 0.165% [at 19 µM]

CN1CCN(C2Cc3ccccc3Sc3ccc(Cl)cc32)CC1 (stereo unspecified)
inactive: Potency [3] | Potency [10] | Potency [15] | outcome [17] | outcome [18] | outcome [20]
active: Potency [5] 26.6 µM | Potency [6] 23.9 µM | Potency [7] 29.8 µM

CCCCCCOc1ccc(O)cc1
active: Potency [13] 0.611 µM
inactive: Potency [2] | Potency [3] | Potency [4] | Potency [5] | Potency [7]

Reference: PubChem BioAssay (Tox21)
